Results filed as inconclusive are left out. Activity calls are given as the source filed them. Unless noted, the call rests on the fitted dose curve; in most records, active means well fitted cell-killing curve with a large enough effect; inconclusive means small, poorly fitted or top-dose-only effect; inactive means flat fitted curve, though single readings scatter.
How the values were obtained:
[1] = Cell Viability - LYMP2-025 (AID 976); further: series mostly up to about 92 µM
Procedure, shortened: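 CellTiter-Glo luminescence (cellular ATP) after 24 h compound exposure at 37 C; LYMP2-025 human lymphoblastoid cells, 2500/well, complete medium. Tetraoctylammonium bromide positive control. AC50 by Hill equation fit of qHTS concentration-response.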

[2] = Cell Viability - LYMP2-002 (AID 977); further: series mostly up to about 92 µM
Procedure, shortened: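 Human lymphoblastoid cells, 2500/well, complete medium; 5 h 37 C settle; compound 24 h 37 C; CellTiter-Glo, 30 min RT; luminescence. Decrease in ATP = cytotoxicity; AC50 via Hill equation.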

[3] = Cell Viability - LYMP2-007 (AID 979);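 further: cells exposed to compound for 24 h before reading; nearly all actives have a fitted effect of over 60% in size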
Procedure, shortened: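 qHTS cytotoxicity: 2500 cells/well, 5 hr 37 C settle, compound 24 hr 37 C, CellTiter-Glo 30 min RT, luminescence. Decrease in ATP = toxicity. AC50 by standard Hill equation; tetraoctylammonium bromide positive control.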

[4] = Cell Viability - LYMP2-008 (AID 980); further: nearly all actives have a fitted effect of over 60% in size
Procedure, shortened: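 Luminescent ATP read-out (CellTiter-Glo, 30 min RT) after 24 hr compound exposure at 37 C of human lymphoblastoid cells in complete medium. Decrease in ATP taken as cytotoxicity; AC50 derived by standard Hill fit of qHTS concentration-response data.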

[5] = Cell Viability - LYMP2-010 (AID 981);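 further: cells exposed to compound for 24 hours at 37 °C; nearly all actives have a fitted effect of over 55% in size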
Procedure, shortened: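 qHTS cytotoxicity, 1536-well: 2500 cells/well, 5 hr settle, 24 hr compound at 37 C, CellTiter-Glo 30 min RT, luminescence read. Decrease in ATP = toxicity; AC50 via standard Hill equation. Positive control tetraoctylammonium bromide.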

[6] = Cell Viability - LYMP2-014 (AID 983); further: series mostly up to about 92 µM; nearly all actives have a fitted effect of over 50% in size
Procedure, shortened: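 2500 cells/well, 5 hr 37 C; cpd 24 hr 37 C, complete medium; CellTiter-Glo 30 min RT, luminescence; ATP loss = toxicity; AC50 via Hill eqn; tetraoctylammonium bromide positive control.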

[7] = Cell Viability - LYMP2-016 (AID 984);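 further: cells exposed to compound for 24 hours at 37 °C; nearly all actives have a fitted effect of over 55% in size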
Procedure, shortened: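 qHTS, 1536-well: 2500 LYMP2-016 cells/well, 5 hr 37 C, compound added, 24 hr 37 C, CellTiter-Glo 30 min RT, luminescence. Tetraoctylammonium bromide positive control. AC50 via Hill fit.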

[8] = Cell Viability - LYMP2-018 (AID 985); further: nearly all actives have a fitted effect of over 50% in size
Procedure, shortened: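 2500 cells/well; 5 hr 37 C; cmpd 24 hr 37 C, complete medium; CellTiter-Glo 30 min RT; luminescence. Tetraoctylammonium bromide positive control. AC50 via Hill fit.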

[9] = Cell Viability - LYMP2-020 (AID 986); further: series mostly up to about 92 µM; nearly all actives have a fitted effect of over 55% in size
Procedure, shortened: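 qHTS, 2500 cells/well; 5 hr then 24 hr compound exposure, 37 C; CellTiter-Glo luminescence after 30 min RT; ATP decrease taken as cytotoxicity; AC50 via Hill equation; tetraoctylammonium bromide positive control.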

[10] = Cell Viability - LYMP2-022 (AID 987); further: nearly all actives have a fitted effect of over 55% in size
Procedure, shortened: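 Luminescent ATP read-out (CellTiter-Glo, 30 min, RT) after 24 hr, 37 C compound exposure of 2500 human lymphoblastoid cells/well in complete medium. Cytotoxicity taken as concentration-dependent ATP loss; AC50 from standard Hill equation.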

[11] = Cell Viability - LYMP2-024 (AID 988); further: nearly all actives have a fitted effect of over 60% in size
Procedure, shortened: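 ATP-based luminescence (CellTiter-Glo, 30 min RT) after 24 h compound exposure at 37 C of 2500 lymphoblastoid cells/well; decrease in ATP taken as cytotoxicity. qHTS concentration-response fitted to standard Hill equation for AC50.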

[12] = Cell Viability - LYMP2-026 (AID 989); further: nearly all actives have a fitted effect of over 50% in size
Procedure, shortened: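 qHTS cytotoxicity: 2500 cells/well, 5 hr 37 C, compound 24 hr 37 C, CellTiter-Glo 30 min RT, luminescence. Tetraoctylammonium bromide positive control. AC50 via standard Hill fit.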

[13] = Cell Viability - LYMP1-002 - Assay at 24 hr (AID 993)
Procedure, shortened: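 CellTiter-Glo luminescence (intracellular ATP) after 24 h compound exposure, 37 C, in LYMP1-002 human lymphoblastoid cells; decreased ATP taken as cytotoxicity. AC50 from standard Hill fit of concentration-response curves.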

[14] = Cell Viability - LYMP1-002 - Assay at 40 hr (AID 994); further: nearly all actives have a fitted effect of over 60% in size
Procedure, shortened: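 qHTS cytotoxicity; 2500 cells/well, 5 hr 37 C settle, compound 40 hr 37 C. CellTiter-Glo, 30 min RT, luminescence (ATP). Concentration-response, Hill fit → AC50. Pos. ctrl tetraoctylammonium bromide.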

[15] = qHTS Assay for Identification of Small Molecule Inducers of Hypoxia Response (AID 2120; active means well fitted curve in the direction sought with a large enough effect in the signal ratio, with a control signal flat, not every such curve was filed as active; the % refers to the signal ratio)
Procedure, shortened: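 Read-out: CCF4 FRET emission ratio 460nm/530nm (excitation 405nm), converted to %Activity, with AC50 fitted across a compound titration. ME-180 cells carried an HRE-driven beta-lactamase reporter; compound exposure 17 h, 37 degrees C.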

[16] = molecular target: Estrogen receptor (Homo sapiens) (UniProt P03372); assay: qHTS assay for small molecule antagonists of estrogen receptor alpha signaling (AID 588513; active means well fitted curve in the direction sought with a large enough effect in the signal ratio, with a control signal flat, not every such curve was filed as active; the % refers to the signal ratio)
Procedure, shortened: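 Beta-lactamase reporter, antagonist mode, HEK 293 GripTite cells; 0.5nM E2 stimulus, 18 h, 37 C; CCF4 dye 2 h RT; fluorescence. IC50 and efficacy from Hill fits, normalized to E2 and DMSO.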

[17] = molecular target: Estrogen receptor (Homo sapiens) (UniProt P03372); assay: qHTS assay for small molecule agonists of estrogen receptor alpha signaling (AID 588514; calls by dose curve; further: nearly all actives have a fitted effect of over 70% in size)
Procedure, shortened: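 Read-out: CCF4 fluorescence from a beta-lactamase reporter in ER-alpha-UAS-bla HEK 293 cells after 18 hrs of compound exposure at 37 C. Normalized to 20 nM 17-beta-estradiol (100%) and DMSO (0%).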

[18] = Cell Viability - LYMP2-006 (AID 978)
Procedure, shortened: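 qHTS, 1536-well; 2500 cells/well, 5 hr 37 C; cpd 24 hr 37 C; CellTiter-Glo 30 min RT; luminescence. Tetraoctylammonium bromide pos. ctrl. AC50 via Hill eqn.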

[19] = Cell Viability - LYMP2-012 (AID 982)

Measured: Potency

Sequence of Estrogen receptor (Homo sapiens) (P03372 whole entry, looked up): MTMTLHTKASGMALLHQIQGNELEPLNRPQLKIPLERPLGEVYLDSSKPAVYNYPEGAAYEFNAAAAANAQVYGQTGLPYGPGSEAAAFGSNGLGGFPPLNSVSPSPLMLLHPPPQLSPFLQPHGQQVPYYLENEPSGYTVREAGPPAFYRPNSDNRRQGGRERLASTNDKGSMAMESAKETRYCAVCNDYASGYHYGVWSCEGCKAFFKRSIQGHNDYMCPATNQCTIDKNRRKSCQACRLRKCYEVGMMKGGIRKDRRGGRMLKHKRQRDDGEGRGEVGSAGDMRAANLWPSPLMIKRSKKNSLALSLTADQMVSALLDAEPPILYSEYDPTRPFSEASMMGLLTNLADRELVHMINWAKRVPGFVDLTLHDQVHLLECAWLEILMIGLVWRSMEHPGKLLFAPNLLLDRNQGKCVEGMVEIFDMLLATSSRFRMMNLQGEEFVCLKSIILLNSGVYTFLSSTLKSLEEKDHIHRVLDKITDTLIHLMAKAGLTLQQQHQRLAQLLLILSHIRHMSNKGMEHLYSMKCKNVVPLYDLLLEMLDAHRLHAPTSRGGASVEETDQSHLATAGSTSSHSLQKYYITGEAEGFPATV

C=CC(=O)NC(C)C
not listed: [18] | [19]
inactive: all other assays above

CC(C)CCOC(=O)/C=C/c1ccccc1
not listed: [3] | [4]
inactive: all other assays above

Cc1ccc2nc(-c3ccc(N)cc3)sc2c1S(=O)(=O)O
not listed: [17]
inactive: all other assays above

Cc1cscn1
not listed: [3] | [12]
inactive: all other assays above

CC(=O)OCc1ccco1
not listed: [18]
inactive: all other assays above

Cc1ccc2ccccc2c1[N+](=O)[O-]
not listed: [3] | [7] | [18] | [19]
inactive: all other assays above

CCCCCCCCCCCCOCC1CO1 (centres undefined)
not listed: [18]
inactive: all other assays above

Nc1cc(Cl)c(N)c(Cl)c1
not listed: [3] | [4] | [8]
inactive: all other assays above

CC(=O)c1ccccc1[N+](=O)[O-]
not listed: [18]
inactive: all other assays above

Source: PubChem BioAssay (NCATS)
